Records with an inconclusive call do not appear. Active and inactive are the calls of the source. The call rests on the fitted dose curve; in most records, active means well fitted inhibition curve with a large enough effect; inconclusive means small, poorly fitted or top-dose-only effect; inactive means no such curve, though single readings can be large or run the other way.

This experiment can be described thus: Primary qHTS for inhibitors of La Crosse Virus (LACV) - induced cell death in SH-SY5Y cells (AID 1508616).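 Further: top concentration of the series differs between compounds; higher means more rescue of cells from virus-induced death.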 The conditions noted are these: SH-SY5Y LACV cytopathicity rescue, ATP luminescence, 6 d; series mostly up to 4.29 µM. An outline of the steps:
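Cytopathicity rescue screen: compounds pinned onto SH-SY5Y cells, which are then infected with LACV (MOI 0.01) and held 6 days at 37C. Percent activity is scaled between infected DMSO control and uninfected DMSO control.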
(In general: qHTS replaces the single test concentration by a dilution series.)
`CC(C)(C)NC[C@H](O)COc1cccc2c1CCCC2=O`: the outcome was inactive.
Consider `NC(=S)N/N=C/c1cccnc1`, for which the call was inactive.
In the case of `O=S(c1cc(Cl)cc(Cl)c1O)c1cc(Cl)cc(Cl)c1O` it was “inactive”; in that of `NC(=O)n1c(O)c(C(=O)c2cccs2)c2cc(Cl)ccc21`, “inactive”.
As for `O=C(O)Cc1csc(-c2ccc(Cl)cc2)n1`, the compound was classed as inactive.
As to `CCCc1ncc(C[n+]2ccccc2C)c(N)n1`, the compound was called inactive.
As to `O=C(NC1CCN(CCc2c[nH]c3ccccc23)CC1)c1ccccc1`, the call was inactive.
In the case of `FC(F)(F)C(F)(F)C(F)(F)C(F)(F)C(F)(F)C(F)(F)C(F)(F)C(F)(F)Br` it was “inactive”; in that of `CNCCc1ccccn1`, “inactive”.
In the case of `CC(C(=O)O)c1cccc(Oc2ccccc2)c1` (configuration not stated) it was “inactive”; in that of `CN1CCc2cccc3c2[C@H]1Cc1ccc(O)c(O)c1-3`, “inactive”.
In the case of `CCN(CC)CCNC(=O)COc1ccc(OC)cc1` it was “inactive”; in that of `CC(=O)N[C@@H](CCC(=O)O)C(=O)O`, “inactive”; in that of `CC(=O)Nc1ccc(OC(=O)c2ccccc2OC(C)=O)cc1`, “inactive”.
Take `CCN(CC)CCOC(=O)C1(c2ccccc2)CCCC1`: the compound was called inactive.
Take `Cc1ncc(CO)c(C=O)c1O`: the compound was called inactive.
In the case of `CC(C)[N+](C)(C)CC(O)COc1cccc2ccccc12` (configuration not stated) it was “inactive”.
In the case of `O=C(Oc1cccc2cccnc12)c1ccccc1` it was “inactive”; in that of `NS(=O)(=O)c1cc(C(=O)O)cc(N2CCCC2)c1Oc1ccccc1`, “inactive”; in that of `Nc1ccc(S(=O)(=O)NCc2ccccc2)cc1`, “inactive”.
In the case of `CC(=O)OCC1=C(C(=O)O)N2C(=O)[C@@H](NC(=O)CSc3ccncc3)[C@H]2SC1` it was “inactive”.
In the case of `CCCCCCCCCCCCSCCOCCO`, the compound was classed as inactive.
